Test results: PubChem BioAssay (NCATS)
Inconclusive results are not listed. Activity calls are given as the source filed them. Unless noted, the call rests on the fitted dose curve; in most records, active means well fitted curve in the direction sought with a large enough effect; inconclusive means small, poorly fitted or top-dose-only effect, or another doubt; inactive means no such curve, though single readings can be large; an effect the other way counts as inactive or inconclusive.

Experiments:
[1] = HPAF-II 24hr Apoptosis Induction qHTS against the NCATS CANVASS Library (AID 1347356); further: 0% is about no effect
In short: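 Caspase-Glo 3/7 luminescence, read after 15 min room-temperature development, measures apoptosis in HPAF-II cells treated 24 h at 37 degrees C with an 11-point concentration series; 500 cells/well; doxorubicin control.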

[2] = HEK293 18hr Apoptosis Induction qHTS against the NCATS CANVASS Library (AID 1347357); further: 0% is about no effect
In short: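 Cells seeded at 500/well in DMEM + 10% FBS. Compounds pinned, 11 concentrations. 18 h, 37 degrees C/5% CO2. Caspase-Glo 3/7 added, 15 min RT dark, luminescence read.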

[3] = HPAF-II 12hr Apoptosis Induction qHTS against the NCATS CANVASS Library (AID 1347358); further: 0% is about no effect
In short: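 Caspase-3/7 activation by DEVD-substrate luminescence (Caspase-Glo 3/7, 15 min, room temperature) after a 12-hour compound exposure in 11 concentrations, of HPAF-II pancreatic cells seeded at 500/well in DMEM with 10% FBS.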

[4] = HEK293 24hr Apoptosis Induction qHTS against the NCATS CANVASS Library (AID 1347359); further: 0% is about no effect
In short: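 HEK293 cells, 500 per well, exposed to an 11-point compound series for 24 hours at 37 degrees C. Caspase 3/7 activity read by Caspase-Glo luminescence (DEVD substrate) after 15 min at room temperature.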

[5] = HPAF-II 18hr Apoptosis Induction qHTS against the NCATS CANVASS Library (AID 1347360); further: 0% is about no effect
In short: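 Seed HPAF-II cells at 500/well in DMEM + 10% FBS, pin-transfer compounds, incubate 18 hours at 37 degrees C/5% CO2, add Caspase-Glo 3/7 reagent, wait 15 min, read luminescence.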

[6] = qHTS for ATAD5 Agonist screened against the NCATS CANVASS Library (AID 1347367);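 further: luciferase reporter driven by ATAD5 which rises upon DNA damage; 0% is about no effect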
In short: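 HEK293T-ATAD5 luc reporter; 2000 cells/well; 5hr settle; cpd 11-pt qHTS; 16hr 37C 5% CO2 dark; viability by CellTiter-Fluor (AFC fluorescence); then luciferase luminescence, 30min RT.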

[7] = MCF7 Cancer Cell Toxicity qHTS against the NCATS CANVASS Library (AID 1347369)
In short: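 Cells seeded at 500/well, then compound pinned. Plates incubated 72 hr at 37C, 5% CO2. CellTiterGlo added; luminescence read.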

[8] = molecular target: Nuclear receptor subfamily 1 group I member 3 (Homo sapiens) (UniProt Q14994); experiment: qHTS for Constitutive Androstane Receptor (CAR) Agonist screened against the NCATS CANVASS Library (AID 1347373);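 further: every well also contained 1.5 µM PK11195 alongside the test compound; 0% is about no effect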
In short: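 Agonist mode with 1.5uM PK11195 present: compounds for 24hr on HepG2-hCAR-CYP2B6 cells. CellTiter-Fluor fluorescence (ex 405, em 540 nm) gives viability; ONE-Glo luminescence reports CAR activation.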

[9] = qHTS for Hypoxia signaling pathway (HIF-1) agonists against the NCATS CANVASS Library (AID 1347375); further: 0% is about no effect
In short: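 Beta-lactamase reporter under HRE control in ME-180 cells; compounds (11-point qHTS series) added after 5 hrs plating, then 17 hrs at 37C. FRET substrate read after 2 hr; same-well CellTiter-Glo luminescence gave viability and normalization.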

[10] = DH5-alpha competent E. coli microbial cell viability qHTS against the NCATS CANVASS Library (AID 1347377); conditions: outcome: dose series up to 46.1 µM unless noted
In short: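 Bacterial viability as ATP-dependent luminescence (BacTiter-Glo), read after overnight 37 °C exposure of DH5-alpha competent E. coli to compounds in 11-point titration.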

[11] = qHTS for H2AX Agonists against the NCATS CANVASS Library (AID 1347378);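 further: phospho-H2AX S139 level in CHO-K1 lysates by TR-FRET emission ratio; 0% is about no effect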
In short: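 CHO-K1, 1000 cells/well, o/n 37C; cpd several conc, 3 hr 37C, 0.76% DMSO; lyse 30 min RT; cryptate anti-pH2AX(S139) + d2 anti-H2AX, 24 hr RT; HTRF 665/620.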

[12] = qHTS for Inflammasome Signaling Inhibitors: IL-1-beta AlphaLISA screen against the NCATS CANVASS Library (AID 1347379);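 further: human THP-1 cells primed with LPS then triggered with ATP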;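 on Potency: secreted IL-1B measured as AlphaLISA emission at 615 nm; potency means the concentration at half of the fitted maximal effect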
In short: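 Secreted IL-1B from human THP-1 cells quantified by AlphaLISA 16 hr after compound addition (final up to 57.5 uM). A 1 hr compound pretreatment preceded inflammasome activation with 250 ng/mL LPS plus 1.25 mM ATP (final).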

[13] = qHTS for activators of dead-cell proteases activity screened against the NCATS CANVASS Library (AID 1347392);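 further: luminescence from protease leaking out of membrane-damaged cells cleaving impermeant substrate; 0% is about no effect; rising signal means more cytotoxicity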
In short: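 HepG2, 2000 cells/well, 18 h attach; cpd 11-pt, 5 h 37C 5% CO2; CytoTox-Glo (AAF-aminoluciferin) 15 min RT; luminescence read.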

[14] = qHTS to identify inhibitors of the type 1 interferon - major histocompatibility complex class I in skeletal muscle: primary screen against the NCATS Mechanism Interrogation Plate v5.0 (MIPE) Libary (AID 1347411); further: nearly all actives have a fitted effect of over 65% in size; further: potency means the concentration at half of the fitted maximal effect;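 on activity change, negative = inhibition: plate controls were vehicle for no effect and reference inhibitor for full effect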
In short: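 Luminescence from CRISPR HiBit-tagged endogenous HLA-B in human myoblasts reported MHC class I level after 24 h of IFN-beta (4 ng/ml) plus compound. Compounds ran as 11-point 1:3 series, top 46 uM final.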

[15] = Primary qHTS for inhibitors of nuclear receptor binding SET domain protein 2 (NSD2) in an isogenic RCH-ACV NSD2 p.E1099K mutant (9B) (AID 1645876); further: potency means the concentration at half of the fitted maximal effect; nearly all actives have a fitted effect of over 70% in size
[16] = Primary qHTS for inhibitors of nuclear receptor binding SET domain protein 2 (NSD2) in an RCH-ACV wild type WT cells (2C) (AID 1645877); further: potency means the concentration at half of the fitted maximal effect; nearly all actives have a fitted effect of over 70% in size
[17] = molecular target: Glutathione peroxidase 1 (Homo sapiens) (UniProt P07203); experiment: Primary qHTS Assay for Inhibitors of Recombinant Selenoprotein Glutathione Peroxidase 1 (GPX1) (AID 1845191); further: nearly all actives have a fitted effect of over 65% in size
In short: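 GR-coupled readout: NADPH consumption tracked by fluorescence, ex 340/em 450 nm, at t=0 and after 15 min at RT. Final mix 10 nM GPX1, 1 mM GSH, 0.5 mM CHP, 0.5 mM NADPH, 100 nM GR, 0.01% BSA, following 30 min enzyme–compound preincubation.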

[18] = molecular target: Phospholipid hydroperoxide glutathione peroxidase GPX4 (Homo sapiens) (UniProt P36969); experiment: Primary qHTS Assay for Inhibitors of Recombinant Selenoprotein Glutathione Peroxidase 4 (GPX4) (AID 1845192); conditions: outcome: dose series up to 50 µM unless noted; further: nearly all actives have a fitted effect of over 65% in size; on activity change, negative = inhibition: on the % scale 0 is the no-effect control and ±100 the full control effect
In short: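 Steps: GPX4 plus compound, 30 min RT; add GR/GSH/NADPH master mix; start with cumene hydroperoxide; read 340/450 nm fluorescence at 0 and 15 min. Finals were 200 nM GPX4, 1 mM GSH, 0.5 mM CHP, 0.5 mM NADPH, 100 nM GR.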

[19] = qHTS drug screen for cell cycle checkpoint inhibitors in PARPi-resistant BRCA-mutant ovarian cancer cell lines. (AID 1963452; calls by dose curve; further: potency means the concentration at half of the fitted maximal effect); conditions: PEO1/OlaR viability, CellTiter-Glo luminescence, 96 h; for Z-AUC: stronger effect = lower value
In short: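 PEO1, PEO4 and PEO1/OlaR ovarian cancer cells, 600 per well, exposed 96 h at 37C to a dilution series. Viability read by CellTiter-Glo luminescence, normalized to DMSO and empty wells; activity summarized as Z-AUC.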

[20] = qHTS assay to identify inhibitors of the type 1 interferon - major histocompatibility complex class I in skeletal muscle: Counter screen cell viability and HiBit confirmation (AID 1347412); conditions: iHSKM muscle cells + IFN-b, HiBiT or CellTiter-Glo, 24 h; for Potency: HiBiT; for activity change, negative = inhibition: Viability, at 45.9 µM (top of the series); further: potency means the concentration at half of the fitted maximal effect; on activity change, negative = inhibition: on the % scale 0 is the no-effect control and ±100 the full control effect; on all read-outs here: nearly all actives have a fitted effect of over 60% in size
In short: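 Luminescence read-out: Nano-Glo HiBiT lytic signal from C-terminally HiBiT-tagged HLA-B in CRISPR-edited human myoblasts, plus CellTiter Glo ATP as viability counter screen. IFN-beta 4.0 ng/ml; 24 hrs treatment at 37 C, 5% CO2.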

[21] = measured here: PEO1 parental Z-AUC

Sequence of Nuclear receptor subfamily 1 group I member 3 (Homo sapiens) (Q14994 whole entry, looked up): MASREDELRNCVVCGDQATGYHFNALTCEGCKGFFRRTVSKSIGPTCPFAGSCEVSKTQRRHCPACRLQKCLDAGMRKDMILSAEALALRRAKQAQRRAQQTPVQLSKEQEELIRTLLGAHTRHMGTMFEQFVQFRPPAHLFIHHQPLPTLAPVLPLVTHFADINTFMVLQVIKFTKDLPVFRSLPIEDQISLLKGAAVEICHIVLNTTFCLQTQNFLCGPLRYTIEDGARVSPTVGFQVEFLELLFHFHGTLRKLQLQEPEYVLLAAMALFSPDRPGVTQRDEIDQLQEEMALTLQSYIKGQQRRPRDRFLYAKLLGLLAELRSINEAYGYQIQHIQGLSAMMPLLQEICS
Sequence of Phospholipid hydroperoxide glutathione peroxidase GPX4 (Homo sapiens) (P36969 whole entry, looked up): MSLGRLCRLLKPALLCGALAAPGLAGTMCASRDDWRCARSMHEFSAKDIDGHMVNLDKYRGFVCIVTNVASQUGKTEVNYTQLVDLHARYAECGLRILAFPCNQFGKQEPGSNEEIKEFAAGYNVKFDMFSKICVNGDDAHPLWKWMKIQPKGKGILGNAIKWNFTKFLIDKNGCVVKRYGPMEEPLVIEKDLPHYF
Sequence of Glutathione peroxidase 1 (Homo sapiens) (P07203 whole entry, looked up): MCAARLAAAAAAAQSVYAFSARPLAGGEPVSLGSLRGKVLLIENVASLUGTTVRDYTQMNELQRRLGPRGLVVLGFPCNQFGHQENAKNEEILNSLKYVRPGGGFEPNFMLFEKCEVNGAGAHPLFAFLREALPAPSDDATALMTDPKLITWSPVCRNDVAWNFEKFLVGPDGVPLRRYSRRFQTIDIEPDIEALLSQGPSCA

COc1ccc([C@@H]2c3cc4c(cc3C[C@H](C)C2C)OCO4)cc1OC (stereo partly drawn)
inactive: outcome [1] | Potency [2] | Potency [3] | Potency [4] | Potency [5] | Potency [6] | Potency [7] | Potency [8] | outcome [9] | outcome [10] | Potency [11] | Potency [12] | Potency [13]

Fc1cccc(-n2cnc3c(NCc4nc5c(F)c(F)ccc5[nH]4)nc(N4CCOCC4)nc32)c1
active: Potency [14] 523 nM | Potency [15] 166 nM | Potency [16] 166 nM | Potency [20] 442 nM
-2.45: Z-AUC [19, 21]
-2.33: Z-AUC ([19]; measured here: PEO4 Z-AUC)
inactive: Potency [17] | Potency [18] | Z-AUC [19] -1.76 | activity change, negative = inhibition [20] -14.7%

COc1ccc([C@@H]2c3cc4c(cc3C(=O)[C@H](C)C2C)OCO4)cc1OC (stereo partly drawn)
inactive: outcome [1] | Potency [2] | Potency [3] | Potency [4] | Potency [5] | Potency [6] | Potency [7] | Potency [8] | outcome [9] | outcome [10] | Potency [11] | Potency [12] | Potency [13]

CS[C@H]1SC[C@@H]2C(=O)N(C)[C@H](C(C)C)C(=O)OC[C@H](NC(=O)c3cnc4ccccc4n3)C(=O)N[C@H](C)C(=O)N(C)[C@H]1C(=O)N(C)[C@H](C(C)C)C(=O)OC[C@H](NC(=O)c1cnc3ccccc3n1)C(=O)N[C@H](C)C(=O)N2C
-3.11: Z-AUC ([19]; measured here: PEO4 Z-AUC)
inactive: Potency [17] | Potency [18] | activity change, negative = inhibition [20] 4.37%
-3.58: Z-AUC [19, 21]
active: Potency [14] 10.4 nM | Potency [15] 1.5 nM | Potency [16] 1 nM | Potency [19] 8.7 nM | Potency [20] 12.5 nM

C[C@H](c1cnc(N)[nH]1)c1ccc(O)c2[nH]cc(-c3cnc(-c4c[nH]c5ccccc45)c(=O)[nH]3)c12
inactive: outcome [1] | Potency [2] | Potency [3] | Potency [4] | Potency [5] | Potency [6] | Potency [7] | Potency [8] | Potency [11] | Potency [13]

O[C@H]1C=C2[C@H]3CN(Cc4cc5c(cc43)OCO5)[C@H]2C[C@@H]1O
inactive: outcome [1] | Potency [2] | Potency [3] | Potency [4] | Potency [5] | Potency [6] | Potency [7] | Potency [8] | outcome [9] | outcome [10] | Potency [11] | Potency [12] | Potency [13]

C/C(=C\[C@H](C)C(=O)/C=C/CC1CC(=O)NC(=O)C1)[C@@H]1OC(=O)CCCC/C=C/[C@H](O)[C@@H](O)[C@@H]1C
active: Potency [12] 21700 nM
inactive: outcome [1] | Potency [2] | Potency [3] | Potency [4] | Potency [5] | Potency [6] | Potency [7] | Potency [8] | outcome [9] | outcome [10] | Potency [11] | Potency [13]

CN[C@@H](C)C(=O)N[C@@H]1C(=O)N(Cc2c(C)ccc3ccccc23)c2ccc(C#N)cc2N(C(C)=O)[C@H]1C
inactive: Potency [14]
